Hit rate of the full screen: of about 390,000 compounds, about 910 (0.23%) were called active. Not shown: some 5% with an inconclusive outcome. Calls follow the shape of the dose curve; as a rule, active = well fitted inhibition curve with a large enough effect; inconclusive = small, poorly fitted or top-dose-only effect; inactive = no such curve, though single readings can be large or run the other way. For the sample, actives were picked, then their nearest neighbours and some compounds at random.
Molecular target: Ubiquitin carboxyl-terminal hydrolase 1 (Homo sapiens) (UniProt O94782)
Assay: Inhibitors of USP1/UAF1: Primary Screen; also: nearly all actives have a fitted effect of over 60% in size
Details: recombinant USP1/UAF1, Ub-Rhodamine cleavage fluorescence; series mostly up to 57.1 µM; activity change, negative = inhibition: at the top concentration
In short: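 USP1/UAF1 complex (1 nM) preincubated 15 min at room temperature with compound, then Ub-Rho substrate (150 nM final) added. Kinetic fluorescence at 480/540 nm over 6 reads at 60 s intervals; 50 mM HEPES pH 7.8, 0.5 mM EDTA, 0.1 mg/ml BSA, 1 mM TCEP, 0.01% Tween-20.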
% is scaled to controls: 0 for no effect and ±100 for the full control effect; potency is read from the fitted curve at half-maximal effect.

Sequence of Ubiquitin carboxyl-terminal hydrolase 1 (Homo sapiens) (O94782 whole entry, looked up): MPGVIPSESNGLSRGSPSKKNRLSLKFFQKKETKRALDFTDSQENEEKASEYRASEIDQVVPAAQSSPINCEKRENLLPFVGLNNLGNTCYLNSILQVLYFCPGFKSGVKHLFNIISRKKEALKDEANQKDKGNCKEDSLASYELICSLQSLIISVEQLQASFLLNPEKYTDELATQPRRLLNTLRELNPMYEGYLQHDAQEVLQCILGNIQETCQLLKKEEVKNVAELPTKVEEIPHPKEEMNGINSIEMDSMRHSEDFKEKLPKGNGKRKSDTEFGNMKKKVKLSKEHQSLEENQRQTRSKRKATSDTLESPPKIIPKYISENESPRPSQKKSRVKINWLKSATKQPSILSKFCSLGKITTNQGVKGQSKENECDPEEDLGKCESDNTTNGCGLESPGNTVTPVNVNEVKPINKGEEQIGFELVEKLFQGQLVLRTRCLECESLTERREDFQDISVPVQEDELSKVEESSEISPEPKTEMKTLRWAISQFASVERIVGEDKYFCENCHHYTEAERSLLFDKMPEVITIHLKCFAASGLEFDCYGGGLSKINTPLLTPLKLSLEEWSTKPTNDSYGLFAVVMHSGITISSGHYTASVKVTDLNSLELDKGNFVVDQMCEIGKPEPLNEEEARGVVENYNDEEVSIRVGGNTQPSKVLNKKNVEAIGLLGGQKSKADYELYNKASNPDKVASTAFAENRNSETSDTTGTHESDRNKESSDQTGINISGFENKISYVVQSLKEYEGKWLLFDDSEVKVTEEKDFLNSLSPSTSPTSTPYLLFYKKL

SMILES | activity change, negative = inhibition | Potency
CCOC(=O)c1c(C)[nH]c(CCC(=O)Nc2ccc(OC)c(OC)c2)c1C | -19% (inactive) | –
O=C(CC(c1cccs1)N1Cc2ccccc2C1=O)Nc1ccc(F)c(F)c1 (stereo unspecified) | -15.1% (inactive) | –
CCOC(=O)c1c(SCC(=O)Nc2cccc(C)c2C)nc(=O)[nH]c1C | -6.81% (inactive) | –
Cc1csc2nc(COC(=O)c3ccc(NC(=O)COc4ccccc4F)cc3)cc(=O)n12 | -3.82% (inactive) | –
CCOC(=O)CC1C(=O)NCCN1c1nc2c(C)cccn2c(=O)c1/C=C1\SC(=S)N(C(C)CC)C1=O (stereo unspecified) | – | 8.91 µM (active)
CCCN1CCN(CCCNC(=O)c2cnn(-c3ccc(C)cc3)c2-n2cccc2)CC1 | -10.7% (inactive) | –
CCC(=O)Nc1c(C(=O)N2CCN(c3ccc(F)cc3)CC2)oc2ccccc12 | -18.1% (inactive) | –
O=C(CCOc1ccccc1)N(Cc1cccnc1)c1nc2ccc(Cl)cc2s1 | -18.1% (inactive) | –
COc1ccc(-c2cn3c(n2)sc2cc(C(=O)Nc4ccc(F)cc4)ccc23)cc1 | 6.29% (inactive) | –
Cc1ccc2c(=O)c(C(=O)c3ccc(F)cc3)cn(CC(=O)NC3CCCCC3)c2n1 | 2.13% (inactive) | –
O=C(CCn1c(=O)c2sccc2n(Cc2ccc(F)cc2)c1=O)NCc1ccc2c(c1)OCO2 | -8.87% (inactive) | –
CN(C(=O)c1ccc2c(c1)N(Cc1cccc(Cl)c1)C(=O)c1ccccc1S2=O)C1CCCCC1 (stereo unspecified) | -9.49% (inactive) | –
CC(NC(=O)c1cc(Sc2ccc(F)cc2F)nc2ccccc12)c1ccccc1 (stereo unspecified) | -9.65% (inactive) | –
CCN(CCCNC(=O)c1cc2c(=O)n(CC)c3ccccc3c2s1)Cc1ccccc1 | – | 28.2 µM (active)
Fc1ccc(Nc2nc(SCc3ccccc3Cl)nc3ccccc23)cc1 | -24.2% (inactive) | –
COc1cc(OC)c(NC(=O)c2c3c(nn2C)-c2ccccc2SC3)cc1Cl | -25.8% (inactive) | –
CCC(=O)N1CCc2cc(Br)cc(S(=O)(=O)Nc3ccc(C)cc3C)c21 | -10.7% (inactive) | –
CC(C)(C)OC(=O)N1CCC(c2c(C(=O)NCc3ccccn3)cnn2-c2ccc(F)cc2)CC1 | 7.78% (inactive) | –
CCN(CCCNC(=O)c1ccc(Sc2ccc(C)cc2)c(NC(C)=O)c1)c1cccc(C)c1 | -9.52% (inactive) | –
CCOC(=O)c1cccc(NC(=O)C(Cc2ccccc2)NS(=O)(=O)c2cccc3nsnc23)c1 (stereo unspecified) | -8.9% (inactive) | –
O=C(CCSCc1ccccc1F)N1CCN(c2ccc(Cl)cc2)CC1 | -7.91% (inactive) | –
COc1ccc2c(c1)Cc1sc(NC(=O)c3ccccc3Br)nc1-2 | – | 31.6 µM (active)
Cc1oc2ncnc(N3CCOCC3)c2c1C(=O)NCCc1ccccc1 | -11.6% (inactive) | –

SMILES | activity change, negative = inhibition | Potency
COc1cc(/C=C2/C(=O)NN(c3cccc(Cl)c3)C2=O)cc(Br)c1O | – | 28.2 µM (active)
O=C(CC1N=C2c3ccccc3N=C(SCc3cccc(Cl)c3)N2C1=O)NCc1ccc2c(c1)OCO2 (stereo unspecified) | -5.07% (inactive) | –
Cc1ccc2cccc(NC(=O)c3ccc(OC(C)C)cc3)c2n1 | -22.6% (inactive) | –
CC1=CC2=NC(=O)/C(=C/c3coc4ccccc4c3=O)C(=N)N2O1 | – | 28.2 µM (active)
CCc1ccc(NC(=O)c2cc(S(=O)(=O)N3CCCC(C)C3)cn2C)cc1 (stereo unspecified) | -21.5% (inactive) | –
COc1ccc(NC(=O)c2cc3cc(C)ccc3n2C)cc1 | -6.32% (inactive) | –
COc1ccc(N2CCN(C(=O)CSCc3nc(-c4ccccc4Cl)oc3C)CC2)cc1 | -26.2% (inactive) | –
Cc1ccc(-c2nc3cccc(C)n3c2Nc2ccc3c(c2)OCCO3)cc1 | -11.9% (inactive) | –
Cc1ccc(O)c(NC(=O)c2cc(-c3ccc(F)cc3)no2)c1 | -11.8% (inactive) | –
CCN1CCC(N(Cc2ccc(F)cc2)C(=O)Nc2cc(C)ccc2C)CC1 | -12.8% (inactive) | –
CCOc1ccc(CCNC(=O)c2ccc3c(c2)sc2nc(-c4ccc(F)cc4)cn23)cc1OCC | 2.52% (inactive) | –
Cc1ccc(Cn2c(CNC(=O)Cc3cccc(C)c3)nc3cccnc32)cc1 | -24% (inactive) | –
CCc1ccccc1OCCSc1nc(-c2cccs2)nc2cc(=O)[nH]n12 | -13.4% (inactive) | –
CCOC(=O)c1c(C)[nH]c2c1-c1ccccc1C(=O)C2=O | – | 1.26 µM (active)
COc1cccc(C(=O)NCc2ccc3c(c2)CCN3C(=O)c2ccncc2)c1 | -9.61% (inactive) | –
CC1CCN(S(=O)(=O)c2ccc3c(c2)N(CC(=O)NCc2ccccc2Cl)C(=O)CO3)CC1 | -20.5% (inactive) | –
O=S(=O)(NCC(c1ccccc1)N1CCc2ccccc21)c1ccccc1 (stereo unspecified) | -27.1% (inactive) | –
Cc1cc(C)nc(NS(=O)(=O)c2ccc(NC(=O)c3cc(=O)c4ccc(C)c(C)c4o3)cc2)n1 | -20.7% (inactive) | –
COc1cc(OC)c(NC(=O)c2cnc(N3CCCC3)nc2C)cc1Cl | -25.5% (inactive) | –
CCOC(=O)N1CCc2c(sc3c2C(=O)NC(c2ccccc2F)N3)C1 (stereo unspecified) | -21.4% (inactive) | –
O=C(CSc1ncc(-c2ccccc2)[nH]1)Nc1ccc(F)cc1F | -5.56% (inactive) | –
CCOC(=O)c1c(S(=O)(=O)N2CCCC(C(=O)NCc3ccc(F)cc3)C2)c(C)n(CC)c1C (stereo unspecified) | -24.5% (inactive) | –
CCc1ccc(CNC(=O)C2CCN(c3nn4cc(-c5ccc(F)cc5)nc4s3)CC2)cc1 | -6.33% (inactive) | –
